Structures are written as SMILES. The panel holds about 79,000 compounds, 15% with a hit somewhere; the sample as a whole holds those more often. Values without a mark were called inactive. Activity calls are given as the source filed them. Rule as the data show it: active = growth inhibition above about 70%; inactive = the rest.

The nature of this assay: NCI Yeast Anticancer Drug Screen. Data for the mec2-1 strain (AID 157). As to conditions: S. cerevisiae mec2-1 strain, at 50.0 µM, stronger effect = higher value. Summed up: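 Compounds were applied to mec2-1 yeast cells. Their growth was then compared with that of vehicle-treated cultures to give growth inhibition.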
On to `Cc1ccc(C(=O)C(c2nc3n(c2O)/C(=N/C(=O)Nc2ccc(Cl)cc2)N=N3)c2nc3n(c2O)/C(=N/C(=O)Nc2ccc(Cl)cc2)N=N3)cc1`, for which the growth inhibition is -29.2%. To `CCCCS(=O)(=O)CCC(N)C(=O)O` (configuration not stated) belongs -9.45%.

As to `Clc1ccc(C2N3CCCCC3[C@@H]3c4[nH]c5ccccc5c4CCN23)cc1` (some centres not stated), the growth inhibition is -10.8%. `O=C1NC(=O)C(c2ccc(Cl)c(Cl)c2)N1` (configuration not stated): the growth inhibition is -10%. Regarding `CCCC(C)C(=O)OCCOC` (configuration not stated), the growth inhibition was -5.3%.

With `Cc1ccc(N=Cc2cc(Cl)cc(Cl)c2OC(=O)c2ccccc2)cc1C`, the growth inhibition was 91.7% (active). `CN(Cc1ccccc1)C(=O)NC1CCCCC1`: the growth inhibition was 0.05%.

As to `c1ccc2c(-c3ccncc3)c3ccccc3cc2c1`, the growth inhibition is 2.6%.

On to `C(=N/Nc1ccccc1)/c1ccco1`, for which the growth inhibition was -1%. Consider `CCCc1sc(NC(C)=O)nc1-c1ccccc1`, for which the growth inhibition is 5.85%. Consider `CC(=O)OC1CCC2(C)C(CCC3(C)C2CC=C2C4CC(C)(C)CCC4(C)CCC23C)C1(C)C` (configuration not stated), for which the growth inhibition was -1%.

For the compound `CCOC(=O)C(C)c1nc2cc(C(F)(F)F)ccc2[nH]c1=O` (configuration not stated), the growth inhibition was 7.1%. Regarding `NC(=O)C(=O)NNC(=O)Nc1ccc(Cl)cc1`, the growth inhibition is 12.3%. Consider `CCCCC1OCCOC1C1COCCO1` (configuration not stated), for which the growth inhibition is -21.9%. Consider `CC(=O)Oc1ccc(Nn2c3ccccc3c3ccccc32)c(C)c1`, for which the growth inhibition is 47.9%. In the case of `CCCCCCCCC(=O)Nc1nc2nc[nH]c2c(=O)[nH]1`, the growth inhibition is -33.2%. On to `CCC(CC)C(=O)OCCCCC1CCCO1` (configuration not stated), for which the growth inhibition was 11.2%. For `CC(C)C(=O)OC1(Cc2cccc[n+]2C)CCCCC1`, the growth inhibition is 9.6%. On to `CCCCCCn1ncc(=O)[nH]c1=O`, for which the growth inhibition was -6.7%.

`Cc1ccc(O)c(C)n1`: the growth inhibition was 14%. Take `N#C/C(=C\C1CCCC([N+](=O)[O-])C1)C1CCC([N+](=O)[O-])CC1` (configuration not stated): the growth inhibition is 5.3%. To `CC(=O)c1cccc2c(C(C)=O)cccc12` belongs -5.2%. For the compound `CN1C(=O)CC(c2ccc(Cl)cc2)C1=O` (configuration not stated), the growth inhibition is 21.4%. Turning to `C=CCNC(=S)N(Cc1ccccc1)Cc1ccccc1`, the growth inhibition was 80% (active). For the compound `CC(C)(C)NCC(O)c1ccc(O)c(CO)n1` (configuration not stated), the growth inhibition was -8.05%. With `O=S1(=O)C2C=CCC1C(Cl)CC2` (configuration not stated), the growth inhibition is 29.9%. On to `O=C1c2ccccc2-c2nc(/C=C/c3ccccc3)cc3c2c1nc1ccccc13`, for which the growth inhibition was 6.2%.

The values are drawn from PubChem BioAssay (NCI).
